Potency and outcome data for 28 compounds are collected here from PubChem BioAssay (Tox21).

Test [1] in a line: A CellTox Green Cytotoxicity Assay to monitor cytotoxicity in HepG2 cells - 16 hour (AID 1224876). Further: nearly all actives have a fitted effect of over 45% in size. Further: potency means the concentration at half of the fitted maximal effect. An outline of the steps:
(§1)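 Read-out is fluorescence of a cyanine dye excluded from live cells that stains DNA of dead HepG2 cells, with signal proportional to cytotoxicity. Plates were read at 0, 8, 16, 24, 32 and 40 h after compound addition.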

Test [2] can be described thus: qHTS RealTime-Glo MT Cell Viability Assay in HepG2 cells - 32 hour (AID 1224877). Further: nearly all actives have a fitted effect of over 55% in size. An outline of the steps: (§2)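 HepG2 suspension premixed with RealTime-Glo reagents is plated at 600 cells per well and left 5 h at 37 C/5% CO2. Compounds in DMSO then go in, and bioluminescence reflecting viable cell number is recorded over 40 h.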
Background: In qHTS, concentration-response curves come from the screen itself.

Test [3] in a line: A CellTox Green Cytotoxicity Assay to monitor cytotoxicity in HepG2 cells - 24 hour (AID 1224878). Further: nearly all actives have a fitted effect of over 45% in size. Further: potency means the concentration at half of the fitted maximal effect. An outline of the steps: as §1
Test [4] can be described thus: A CellTox Green Cytotoxicity Assay to monitor cytotoxicity in HEK293 cells - 32 hour (AID 1224881). Further: nearly all actives have a fitted effect of over 40% in size. An outline of the steps:
(§3)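 Nonlytic real-time cytotoxicity: HEK293 + CellTox Green reagent plated, 5 h preincubation, pintool compound addition (23 nL in DMSO), 37 C for 40 h, fluorescence measured at successive time points.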

Test [5] in a line: A CellTox Green Cytotoxicity Assay to monitor cytotoxicity in HepG2 cells - 0 hour (AID 1224882). Further: nearly all actives have a fitted effect of over 35% in size. Further: potency means the concentration at half of the fitted maximal effect. An outline of the steps:
as §1

Test [6] in a line: A CellTox Green Cytotoxicity Assay to monitor cytotoxicity in HEK293 cells - 8 hour (AID 1224884). Further: nearly all actives have a fitted effect of over 35% in size. An outline of the steps: as §3
The nature of test [7]: qHTS RealTime-Glo MT Cell Viability Assay in HEK293 cells - 0 hour (AID 1224880). Further: top concentration of the series differs between compounds; nearly all actives have a fitted effect of over 45% in size. The procedure, abridged:
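Cells were seeded together with NanoLuc luciferase and a prosubstrate that viable cells reduce to a luciferase substrate. After a 5 h incubation at 37 C/5% CO2, compounds were added and luminescence was measured repeatedly during 40 h of treatment.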

The nature of test [8]: qHTS RealTime-Glo MT Cell Viability Assay in HepG2 cells - 16 hour (AID 1224885). Further: nearly all actives have a fitted effect of over 50% in size. An outline of the steps:
as §2

Test [9] in a line: A CellTox Green Cytotoxicity Assay to monitor cytotoxicity in HepG2 cells - 32 hour (AID 1224883). Further: nearly all actives have a fitted effect of over 50% in size. The procedure, abridged:
as §1

The nature of test [10]: A CellTox Green Cytotoxicity Assay to monitor cytotoxicity in HepG2 cells - 40 hour (AID 1224879). Further: nearly all actives have a fitted effect of over 40% in size. The procedure, abridged:
as §1

Unmarked numbers belong to inactive results. Records with an inconclusive call do not appear. The source made the active and inactive calls. The call rests on the fitted dose curve; in most records, active means well fitted curve in the direction sought with a large enough effect in the repeat runs; inconclusive means weak or mixed curves; inactive means no such curve, though single readings can be large; an effect the other way counts as inactive or inconclusive.

Take `COc1ccc(N=Nc2cc(C)c(N=Nc3ccc(S(=O)(=O)O)cc3)cc2OC)cc1`: the Potency result in test [1], in test [3], in test [4], in test [5] and in [6] was “inactive” throughout. In addition, the compound was called inactive in test [2].
In the case of `CCCCCCCCCCCCCCCCCCN(C)C`, the Potency result in test [1], in [3] and in test [5] was “inactive” in each case. Further, the compound was called inactive in test [2], in [7] and in test [8].
Turning to `CCCCCCCCOC(C)=O`, the Potency result in test [1], in test [3], in [4], in test [5], in [9] and in [6] was “inactive” each time. The outcome in test [2] was inactive.
Consider `O=C1OC(=O)c2ccccc21`, for which the compound was classed as inactive in test [2], in [7] and in [8]. Also, the Potency result in test [3], in [10], in test [4], in [5], in test [9] and in [6] was “inactive” in each case.
Consider `Oc1ccccc1Cc1ccccc1O`, for which the Potency entry in test [1], in [4] and in test [5] was “inactive” throughout. The compound was called inactive in test [2], in [7] and in test [8].
As to `CCOC(=O)CCCCCCCCC(=O)OCC`, the Potency entry in test [1], in test [3], in test [4], in test [5], in test [9] and in [6] was “inactive” each time. For the same compound, the compound was called inactive in test [2].
Consider `CC(C)CCO`, for which the Potency result in test [1], in [3], in test [10], in test [4], in test [5] and in test [9] was “inactive” in each case. Also, the Potency entry in test [6] was “inactive”. Further, the compound was classed as inactive in test [7].
On to `CC(C)COC(=O)/C=C/c1ccccc1`, for which the Potency entry in test [1], in [5] and in [6] was “inactive” throughout. Also, the compound was called inactive in test [2] and in [7].
Consider `O=c1cc(O)c(Cl)c[nH]1`, for which the compound was classed as inactive in [2], in test [7] and in [8]. Besides, the Potency result in test [3], in [10], in test [4], in [5], in test [9] and in [6] was “inactive” in each case.
Consider `CO[Si](CCCS)(OC)OC`, for which the Potency result in test [1], in test [3], in test [4], in [5], in test [9] and in [6] was “inactive” each time. The compound was called inactive in test [2], in test [7] and in [8].
For `Nc1ccc(C(=O)OCC(O)CO)cc1` (stereo not given), the compound was called inactive in test [2] and in test [7]. Besides, the Potency result in test [3], in [10], in [4], in test [5], in test [9] and in [6] was “inactive” throughout.
For `Nc1ccnc(=O)[nH]1`, the result in [2] and in test [7] was inactive. Moreover, the Potency entry in [3], in test [10], in test [4], in test [5] and in test [9] was “inactive” in each case.
Consider `CCC1COC(=O)O1` (stereo not given), for which the outcome in test [2], in [7] and in [8] was inactive. The Potency result in [3], in test [10], in test [4], in test [5], in [9] and in [6] was “inactive” each time.
With `C[C@@H]1C[C@H]2[C@@H]3C[C@H](F)C4=CC(=O)C=C[C@]4(C)[C@@]3(F)[C@@H](O)C[C@]2(C)[C@@]1(O)C(=O)CO`, the Potency entry in test [1], in [10], in test [4] and in test [6] was “inactive” in each case. Besides, the call in test [2] and in [8] was inactive.
In the case of `O=C1c2ccccc2-c2ccccc21`, the Potency entry in test [1], in [3], in test [4], in [5] and in test [9] was “inactive” in each case. Further, the outcome in test [2], in [7] and in test [8] was inactive.
`CCCCC(CC)CNC(=O)CC(C)OC(=O)CCC(=O)O` (stereo not given): the Potency in [1] is 23.9 µM (active); in [3], 26.8 µM (active); in test [5], 26.8 µM (active). In addition, the outcome in test [2] and in [7] was inactive. The Potency result in [4] and in test [6] was “inactive” in each case.
In the case of `CC1(N)CCC(C(C)(C)N)CC1` (stereo not given), the compound was called inactive in test [2], in test [7] and in test [8]. In addition, the Potency entry in [3], in [10], in test [4], in test [5], in [9] and in [6] was “inactive” each time.
Take `CC(=O)OC(C)(C)Cc1ccccc1`: the Potency result in [1], in test [3], in [4], in test [5], in test [9] and in test [6] was “inactive” each time. The outcome in [2], in test [7] and in test [8] was inactive.
Take `CNC(=O)C(c1ccccc1)c1ccccc1`: the compound was classed as inactive in test [2] and in test [8]. Besides, the Potency result in test [4], in test [5] and in test [6] was “inactive” each time.
With `C=C(C)C(=O)OC1CC(C)CC(C)(C)C1` (stereo not given), the compound was classed as inactive in test [2], in [7] and in [8]. In addition, the Potency entry in test [3], in test [4], in test [5] and in test [6] was “inactive” in each case.
As to `O=C1NC2NC(=O)NC2N1` (stereo not given), the compound was classed as inactive in test [2] and in [8]. Further, the Potency entry in [3], in [4], in [5] and in [6] was “inactive” each time.
For the compound `O=C(c1ccc2c(c1)C(=O)OC2=O)c1ccc2c(c1)C(=O)OC2=O`, the result in test [2], in [7] and in test [8] was inactive. In addition, the Potency entry in test [3], in [10], in test [4], in test [5] and in [6] was “inactive” throughout.
Take `CCCCCCCCCCCCC`: the call in [2], in [7] and in test [8] was inactive. Also, the Potency result in test [3], in test [10], in test [4], in test [5], in [9] and in test [6] was “inactive” in each case.
As to `CCCCCCCCCCC`, the compound was called inactive in test [2], in test [7] and in [8]. Also, the Potency entry in test [3], in [10], in test [4], in [5] and in [9] was “inactive” each time.
As for `OCCCCCCCl`, the compound was called inactive in [2], in test [7] and in [8]. In addition, the Potency entry in test [3], in test [10], in test [4], in test [5], in [9] and in test [6] was “inactive” in each case.
Regarding `CCN(CCC#N)c1ccccc1`, the compound was classed as inactive in test [2], in [7] and in test [8]. Besides, the Potency entry in test [3], in test [10], in [4], in test [5] and in test [9] was “inactive” in each case.
Take `FC(F)(F)c1ccc(Cl)cc1Cl`: the compound was called inactive in [2], in test [7] and in test [8]. The Potency entry in test [3], in test [10], in [4], in test [5], in [9] and in [6] was “inactive” each time.
For `CC(=O)Nc1ncc([N+](=O)[O-])s1`, the compound was classed as inactive in test [2] and in test [8]. The Potency entry in test [3], in test [10], in [4] and in test [6] was “inactive” in each case.
